This is an account of results in PubChem BioAssay.

For one test, the target named is Albumin (Bos taurus) (UniProt P02769). Nature of the test: compounds binding labelled BSA control protein – biochemical, small-molecule microarray, Alexa647 label, 635/667 nm fluorescence, artefact control for SMM control protein annotation, profiling panel (AID 1118).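 Further: score merges 667 nm emission intensity and signal-to-noise per printed compound spot.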 As to conditions: BSA-A647 binding, fluorescence 635 nm, higher = more signal.
Test [1] is described as follows: probe aXIP binding to arrayed compounds – biochemical, NeuroSMM set, 635/667 nm fluorescence, primary screen (AID 1119).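 Further: probe is the protein aXip251-270 applied at 1 µg/mL to compound-printed slides; binding of probe to printed compounds measured as 667 nm fluorescence plus signal to noise.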 As to conditions: small-molecule microarray, higher = more signal, called active from +8 up or from −8 down.
Test [2] can be described thus: probe aNOTCH3 binding on compound microarray – biochemical, small-molecule microarray, 635/667 nm fluorescence, primary screen (AID 1120).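 Further: probe is a biotin-tagged antibody raised against NOTCH3 rather than NOTCH3 protein; score merges spot fluorescence near 667 nm with spot signal to noise.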 The conditions noted are these: higher = more signal.
Test [3] is described as follows: probe aNOTCH2 binding on compound microarray – biochemical, small-molecule microarray, 635/667 nm fluorescence, primary screen (AID 1121).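 Further: score merges feature fluorescence read at 667 nm with its signal to noise.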 The conditions noted are these: higher = more signal.
Test [4] concerns the target Carbonic anhydrase 2 (Homo sapiens) (UniProt P00918). Put plainly: compounds binding carbonic anhydrase 2 – biochemical, small-molecule microarray, Alexa647-labelled CAII, profiling panel (AID 1122). The conditions noted are these: CAII-A647 binding fluorescence, higher = more signal.
Test [5] in a line: COS7 lysate on small-molecule microarray, probe aHis, 635 nm (AID 1123).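 Further: z-score combines 667nm fluorescence intensity with signal-to-noise per printed compound spot.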 As to conditions: COS7 cell lysate, fluorescence, higher = more signal.
Test [6] is described as follows: probe aLAP1 signal on lysate-treated microarray – cell lysate, small-molecule microarray, COS7 lysate, primary screen (AID 1124).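 Further: lysate comes from COS7 cells expressing LAP1 and is applied at 0.3 µg/mL; score merges spot fluorescence near 667 nm with signal-to-noise over triplicate slides.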 The conditions noted are these: probe aLAP1, fluorescence, higher = more signal.
A further test deals with Sam68 (KHDRBS1). Put plainly: compounds binding KHDRBS1 protein – biochemical, small-molecule microarray, 635 nm fluorescence, primary screen (AID 1125).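 Further: score merges 667 nm channel intensity with signal to noise over triplicate slides.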 As to conditions: higher = more signal.
The test system of test [7] is Chordin-like protein 2 (CHRDL2). Put plainly: compounds binding chordin-like 2 – biochemical, small-molecule microarray, 635 nm fluorescence, primary screen (AID 1126).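 Further: printed compound slides probed with Chrdl2 protein at 4 µg/mL for 1 h at 4 C; score merges 667 nm emission intensity with signal to noise over three replicate slides.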 The conditions noted are these: fluorescence 635 nm, higher = more signal.
Test [8] addresses Concanavalin-A (Canavalia ensiformis) (UniProt P02866). Nature of the test: compounds binding concanavalin A lectin – biochemical, small-molecule microarray, Alexa647 label, 635 nm, artefact control for SMM control protein annotation, primary screen (AID 1127).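 Further: z combines 667 nm emission intensity with signal-to-noise across three replicate slides.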 As to conditions: ConA-A647 binding fluorescence, higher = more signal.

Structures are written as SMILES. Calls of active or inactive are those of the source.

Sequence of Albumin (Bos taurus) (P02769 whole entry, looked up): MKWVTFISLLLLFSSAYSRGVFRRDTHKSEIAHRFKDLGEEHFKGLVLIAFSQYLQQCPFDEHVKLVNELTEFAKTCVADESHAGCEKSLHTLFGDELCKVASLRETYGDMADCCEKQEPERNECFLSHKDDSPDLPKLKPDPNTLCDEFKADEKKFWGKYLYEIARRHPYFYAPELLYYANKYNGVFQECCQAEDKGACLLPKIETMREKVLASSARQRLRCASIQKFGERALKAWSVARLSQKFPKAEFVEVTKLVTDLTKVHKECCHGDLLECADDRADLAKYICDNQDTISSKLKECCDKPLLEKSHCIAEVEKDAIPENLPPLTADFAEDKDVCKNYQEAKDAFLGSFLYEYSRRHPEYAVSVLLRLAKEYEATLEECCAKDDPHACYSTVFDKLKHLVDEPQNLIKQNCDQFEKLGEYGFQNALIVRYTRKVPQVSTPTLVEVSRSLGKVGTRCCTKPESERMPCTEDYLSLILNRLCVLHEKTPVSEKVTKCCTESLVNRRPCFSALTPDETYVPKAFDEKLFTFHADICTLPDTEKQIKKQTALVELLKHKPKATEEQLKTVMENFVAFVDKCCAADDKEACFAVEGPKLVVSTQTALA
Sequence of Concanavalin-A (Canavalia ensiformis) (P02866 whole entry, looked up): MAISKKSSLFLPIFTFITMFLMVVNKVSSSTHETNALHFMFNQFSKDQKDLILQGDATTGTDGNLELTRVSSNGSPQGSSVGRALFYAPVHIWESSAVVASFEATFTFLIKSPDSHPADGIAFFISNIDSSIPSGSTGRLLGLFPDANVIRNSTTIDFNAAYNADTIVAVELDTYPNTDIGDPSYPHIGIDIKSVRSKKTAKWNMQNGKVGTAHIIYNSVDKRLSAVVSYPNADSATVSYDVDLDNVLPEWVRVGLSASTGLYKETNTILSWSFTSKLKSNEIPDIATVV

Take `O=C(C1N=C(c2ccc(OCCCO)cc2)N(c2ccccc2)O1)N1CCCCC1` (stereo not given): the composite z-score was determined as 0.909 with Albumin (Bos taurus); 0.304 in test [2]; 0.116 in [3]; 0.718 in test [4]; 2.31 in test [5]; 0.936 in test [6]. Moreover, the figures for the composite z-score (with Sam68 (KHDRBS1); in test [7]; in test [8]) were 1.29, 0.165 and 1.2, respectively. Besides, the composite Z-score in test [1] was 1.91 (inactive).

On to `COc1cc(C(O)C2C=CC3C(=O)N(C)C(=O)C3N2Nc2ccccc2)cc(OC)c1OC` (stereo not given), for which the composite z-score stood at 0.785 with Albumin (Bos taurus); 0.962 in test [2]; 0.106 in test [3]; 0.818 in test [4]; 3.2 in test [5]; 0.708 in [6]. Besides, the composite z-score was 1.11 with Sam68 (KHDRBS1), -0.0836 in test [7] and 1.01 in test [8]. In addition, in [1], the composite Z-score was -0.014 (inactive).

For `COC(=O)[C@@]1(Cc2ccccc2)[C@H]2c3cc(C(=O)N(C)C)n(Cc4ccc(C)o4)c3C[C@H]2CN1C(=O)c1ccccc1`, the composite z-score with Albumin (Bos taurus) came to 0.874; in test [2], 1.25; in test [3], 0.618; in test [4], 0.753; in test [5], 1.93; in [6] it was 0.673. Also, the composite z-score with Sam68 (KHDRBS1) is 1.12; in test [7], -1.06; in test [8], 0.354. The composite Z-score in test [1] was 0.173 (inactive).

As for `COCCOC(=O)N1C(=O)[C@@]2(c3cc(C#CCCO)ccc31)[C@H](c1ccc(OCCO)cc1)N1[C@H](c3ccccc3)[C@H](c3ccccc3)OC(=O)[C@H]1[C@@H]2C(=O)Nc1nc2ccccc2s1`, the composite z-score in the test with Albumin (Bos taurus) is 0.648; in [2], 0.0556; in test [3] it was 0.02; in test [4] it was 0.406; in [5] it was 0.556; in test [6] it was 0.559. Besides, the composite z-score with Sam68 (KHDRBS1) came to 1.31; in test [7] it was 0.27; in test [8], 1.13. Further, the composite Z-score in test [1] is -0.22 (inactive).

As for `C[N+](C)(C)CCCCCCNC(=O)[C@@H]1C[C@@H]2C(=O)N3CCC[C@H]3C(=O)N2[C@@H]1c1ccc(O)cc1`, the composite z-score was -0.245 in the test with Albumin (Bos taurus); 0.0591 in [2]; -0.118 in test [3]; 0.684 in test [4]; 1.47 in [5]; 0.326 in test [6]. Moreover, the figures for the composite z-score (in the test with Sam68 (KHDRBS1); in test [7]; in test [8]) were 0.904, 1.41 and 0.818, respectively. Moreover, in test [1], the composite Z-score is 0.05 (inactive).

Consider `COCCOC(=O)N1C(=O)[C@@]2(c3ccccc31)[C@H](c1ccc(O)cc1)N1[C@H](c3ccccc3)[C@H](c3ccccc3)OC(=O)[C@H]1[C@@H]2C(=O)N1CCN(c2ncccn2)CC1`, for which the composite z-score with Albumin (Bos taurus) is 0.397; in [2], -0.0014; in test [3] it was 0.0456; in test [4], 0.202; in test [5] it was 1.83; in test [6] it was 1.03. Besides, the composite z-score came to 1.2 in the test on Sam68 (KHDRBS1), 0.375 in test [7] and 0.928 in test [8]. Also, the composite Z-score in test [1] is 0.0692 (inactive).

In the case of `CC(C)N1C(=O)C[C@@](C(=O)NC2CC2)(c2ccc([N+](=O)[O-])cc2)[C@H]1c1ccc(CO)cc1`, the composite z-score with Albumin (Bos taurus) was -1.1; in test [2] it was -0.339; in [3] it was -0.14; in test [4], 0.525; in test [5] it was 2.95; in test [6], 0.965. Further, the composite z-score in the test with Sam68 (KHDRBS1) is -0.203; in [7], -1.08; in [8] it was -0.0039. In test [1], the composite Z-score is -0.239 (inactive).

Turning to `CCOC(=O)C1=CC[C@@H](c2ccccc2F)N(S(=O)(=O)c2ccc(C)cc2)[C@H]1c1ccccc1`, the composite z-score was 0.437 in the test with Albumin (Bos taurus); 0.103 in test [2]; 0.0416 in test [3]; 0.338 in test [4]; 1.19 in test [5]; 0.212 in test [6]. In addition, the figures for the composite z-score (in the test with Sam68 (KHDRBS1); in [7]; in test [8]) were 1.18, 0.0943 and 0.83, respectively. In addition, the composite Z-score in [1] is -0.244 (inactive).

With `CCCCC(=C=CC[C@H](O)c1ccc(OCCO)cc1)CCO`, the composite z-score is 0.837 with Albumin (Bos taurus); -0.121 in test [2]; -0.0795 in test [3]; 0.694 in [4]; 1.55 in [5]; 0.251 in test [6]. For the same compound, the figures for the composite z-score (in the test on Sam68 (KHDRBS1); in [7]; in test [8]) were 0.195, -1.13 and -0.727, respectively. Further, in [1], the composite Z-score is 0.0311 (inactive).

On to `CCOC(=O)C[C@H]1[C@H](OC(=O)c2ccc(C(=O)c3ccccc3)cc2)[C@@H](NC(=O)C2CCCCC2)c2cc(OCCCO)ccc2N1C(=O)c1ccc2ccccc2n1`, for which the composite z-score with Albumin (Bos taurus) was 0.534; in test [2] it was -0.0647; in test [3], -0.102; in test [4] it was 0.0738; in [5] it was 1.05; in [6], -0.0375. In addition, the results for the composite z-score (with Sam68 (KHDRBS1); in test [7]; in test [8]) were 1.31, 0.24 and 0.955, respectively. The composite Z-score in [1] was -0.482 (inactive).

Consider `CC(C)[Si]1(C(C)C)OCc2cc(C3CC3)nc(-c3ccc(Oc4ccccc4)cc3)c21`, for which the composite z-score was -0.808 with Albumin (Bos taurus); -0.177 in test [2]; -0.108 in test [3]; -0.204 in test [4]; 0.0215 in test [5]; -0.238 in test [6]. The composite z-score with Sam68 (KHDRBS1) was -0.459; in [7], -0.368; in [8], -0.725. Besides, the composite Z-score in test [1] is -0.26 (inactive).

As to `CCC1=C2CN(Cc3ccccc3)[C@@H](C(=O)Cc3ccccc3)C2C=CCC1` (stereo not given in full), the composite z-score in the test with Albumin (Bos taurus) is 0.912; in test [2] it was 0.0293; in [3], -0.149; in test [4] it was 0.679; in [5] it was 1.58; in test [6], -0.186. The composite z-score was 0.169 in the test with Sam68 (KHDRBS1), -0.263 in [7] and 0.351 in [8]. The composite Z-score in test [1] is -0.496 (inactive).

Regarding `[N-]=[N+]=NCc1ccccc1[C@H]1OC(c2ccc(OCCCO)cc2)=N[C@@]1(Cc1ccccc1N=[N+]=[N-])C(=O)NCC(O)CO` (stereo not given in full), the composite z-score in the test with Albumin (Bos taurus) is 0.992; in test [2], 0.483; in test [3] it was -0.0859; in test [4], 0.7; in test [5], 1.8; in test [6] it was 0.0939. Besides, the values for the composite z-score (in the test on Sam68 (KHDRBS1); in test [7]; in [8]) were 1.3, -0.603 and 1.09, respectively. The composite Z-score in test [1] is 0.095 (inactive).

With `COC(=O)[C@@H]1N=C(c2ccc(OCCCO)cc2)O[C@@H]1C`, the composite z-score with Albumin (Bos taurus) was -0.867; in test [2], 0.0893; in test [3], -0.082; in test [4] it was -0.153; in test [5], -0.223; in test [6], 0.905. Also, the composite z-score was 0.973 with Sam68 (KHDRBS1), -0.155 in [7] and 0.0255 in test [8]. In addition, the composite Z-score in [1] was -0.385 (inactive).

Regarding `COC(=O)[C@@]1(Cc2ccc(OC)cc2)[C@H]2c3cc(C(=O)N4CCCC4)n(CCO)c3C[C@H]2CN1C(=O)c1ccccc1`, the composite z-score with Albumin (Bos taurus) turned out to be 0.245; in [2], 0.302; in [3], 0.0918; in test [4] it was 0.847; in [5] it was 2.46; in test [6], 0.57. The composite z-score was 0.827 in the test with Sam68 (KHDRBS1), -0.0307 in test [7] and 0.716 in test [8]. For the same compound, in test [1], the composite Z-score is -0.423 (inactive).

With `CCCCC(CC)C(O)C1C=CC2C(=O)N(c3ccccc3)C(=O)C2N1Nc1ccccc1F` (stereo not given), the composite z-score with Albumin (Bos taurus) was 0.468; in test [2] it was 0.225; in test [3], -0.153; in test [4], 0.749; in [5], 2.75; in test [6], 0.51. For the same compound, the composite z-score with Sam68 (KHDRBS1) was 1.12; in test [7], -0.904; in test [8], 0.0845. The composite Z-score in [1] was -0.243 (inactive).

`O=C1N(CCS(=O)(=O)c2ccccc2)c2ccccc2[C@H]2OC(c3ccc(OCCCO)cc3)=N[C@@]12Cc1ccccc1`: the composite z-score in the test with Albumin (Bos taurus) is -0.154; in test [2], 0.146; in test [3] it was 0.087; in [4], 0.555; in test [5] it was 2.93; in test [6], 0.991. Moreover, the composite z-score is 1.29 in the test with Sam68 (KHDRBS1), 1.4 in test [7] and 1.14 in test [8]. Moreover, in test [1], the composite Z-score was 1.47 (inactive).
